Legend:
RIVA [1] = test: growth inhibition by drug plus 177Lu-lilotomab satetraxetan (1 - RLU/untreated control) (fraction); higher = stronger inhibition; conditions: 177Lu-lilotomab satetraxetan 0.5 ug/ml
Summary of the method: (§1)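 Growth inhibition was calculated from RealTime-Glo RLU against untreated no-drug wells. Values equal 1 − RLU/mean of 48 untreated no-drug wells per plate, read daily from day 3 after 1 h at 37°C. RIVA and U-2932 cells, with or without 18 h pretreatment by a radiolabelled anti-CD37 antibody conjugate (~600 MBq/mg; 0.5 µg/ml RIVA, 1 µg/ml U-2932), were washed and plated at 3,000 cells/well on compound-printed plates at 10/100 nM (RIVA) or 10/1,000 nM (U-2932).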

U-2932 [2] = test: growth inhibition by drug alone (1 - RLU/untreated control) (fraction); higher = stronger inhibition; conditions: 177Lu-lilotomab satetraxetan 0 ug/ml
Summary of the method: as §1

RIVA [3] = test: as above; conditions: 177Lu-lilotomab satetraxetan 0 ug/ml
Summary of the method: as §1

U-2932 [4] = test: growth inhibition by drug plus 177Lu-lilotomab satetraxetan (1 - RLU/untreated control) (fraction); higher = stronger inhibition; conditions: 177Lu-lilotomab satetraxetan 1 ug/ml
Summary of the method: as §1

SMILES	growth inhibition by drug plus 177Lu-lilotomab satetraxetan (RIVA [1]; 100 nM, time (day): 5)	growth inhibition by drug plus 177Lu-lilotomab satetraxetan (RIVA [1]; 100 nM, time (day): 6)	growth inhibition by drug alone (U-2932 [2]; 10 nM, time (day): 3)	growth inhibition by drug alone (U-2932 [2]; 10 nM, time (day): 4)	growth inhibition by drug alone (U-2932 [2]; 10 nM, time (day): 5)	growth inhibition by drug alone (U-2932 [2]; 10 nM, time (day): 6)	growth inhibition by drug alone (U-2932 [2]; 1000 nM, time (day): 3)	growth inhibition by drug alone (U-2932 [2]; 1000 nM, time (day): 4)	growth inhibition by drug alone (U-2932 [2]; 1000 nM, time (day): 5)	growth inhibition by drug alone (U-2932 [2]; 1000 nM, time (day): 6)	growth inhibition by drug alone (RIVA [3]; 10 nM, time (day): 3)	growth inhibition by drug alone (RIVA [3]; 10 nM, time (day): 4)	growth inhibition by drug alone (RIVA [3]; 10 nM, time (day): 5)	growth inhibition by drug alone (RIVA [3]; 10 nM, time (day): 6)	growth inhibition by drug alone (RIVA [3]; 100 nM, time (day): 3)	growth inhibition by drug alone (RIVA [3]; 100 nM, time (day): 4)	growth inhibition by drug alone (RIVA [3]; 100 nM, time (day): 5)	growth inhibition by drug alone (RIVA [3]; 100 nM, time (day): 6)	growth inhibition by drug plus 177Lu-lilotomab satetraxetan (U-2932 [4]; 10 nM, time (day): 3)	growth inhibition by drug plus 177Lu-lilotomab satetraxetan (U-2932 [4]; 10 nM, time (day): 4)	growth inhibition by drug plus 177Lu-lilotomab satetraxetan (U-2932 [4]; 10 nM, time (day): 5)	growth inhibition by drug plus 177Lu-lilotomab satetraxetan (U-2932 [4]; 10 nM, time (day): 6)	growth inhibition by drug plus 177Lu-lilotomab satetraxetan (U-2932 [4]; 1000 nM, time (day): 3)	growth inhibition by drug plus 177Lu-lilotomab satetraxetan (U-2932 [4]; 1000 nM, time (day): 4)	growth inhibition by drug plus 177Lu-lilotomab satetraxetan (U-2932 [4]; 1000 nM, time (day): 5)	growth inhibition by drug plus 177Lu-lilotomab satetraxetan (U-2932 [4]; 1000 nM, time (day): 6)	growth inhibition by drug plus 177Lu-lilotomab satetraxetan (RIVA [1]; 10 nM, time (day): 3)	growth inhibition by drug plus 177Lu-lilotomab satetraxetan (RIVA [1]; 10 nM, time (day): 4)	growth inhibition by drug plus 177Lu-lilotomab satetraxetan (RIVA [1]; 10 nM, time (day): 5)	growth inhibition by drug plus 177Lu-lilotomab satetraxetan (RIVA [1]; 10 nM, time (day): 6)	growth inhibition by drug plus 177Lu-lilotomab satetraxetan (RIVA [1]; 100 nM, time (day): 3)	growth inhibition by drug plus 177Lu-lilotomab satetraxetan (RIVA [1]; 100 nM, time (day): 4)
CN(C)c1ccccc1CN1CCCN(Cc2ccccc2N(C)C)C1c1ccncc1	0.504	0.487																														
CCN1CCN(Cc2ccc(-c3cc4c(N[C@H](C)c5ccccc5)ncnc4[nH]3)cc2)CC1	0.435	0.409	-0.00148	0.0172	0.023	0.0324	-0.166	-0.174	-0.287	-0.315	-0.0711	-0.0709	-0.153	-0.452	-0.2	-0.171	-0.217	-0.348	-0.00551	0.0118	0.0153	0.0829	-0.206	-0.119	-0.121	-0.0824	0.45	0.538	0.553	0.545	0.314	0.416
CC(C)C[C@H](NC(=O)CNC(=O)c1cc(Cl)ccc1Cl)B(O)O	0.668	0.59	-0.0591	-0.0376	0.0132	0.111	0.983	0.984	0.984	0.985	-0.217	-0.196	-0.201	-0.298	0.177	0.166	0.0904	-0.0331	-0.0412	-0.00704	0.027	0.197	0.984	0.985	0.985	0.987	0.38	0.491	0.522	0.525	0.656	0.686
COc1cc2ncnc(Nc3ccc(F)c(Cl)c3)c2cc1NC(=O)/C=C/CN1CCCCC1	0.387	0.392	-0.101	-0.0931	-0.078	0.0128	-0.222	-0.156	-0.164	-0.0283	-0.299	-0.339	-0.376	-0.409	-0.261	-0.3	-0.331	-0.346	-0.0733	-0.0275	0.0218	0.0574	-0.26	-0.16	-0.0838	0.0995	0.446	0.525	0.55	0.538	0.262	0.366
CC(C)C[C@H](NC(=O)[C@H](Cc1ccccc1)NC(=O)c1cnccn1)B(O)O [Bortezomib (Velcade)]	0.989	0.99	0.965	0.971	0.976	0.978	0.985	0.984	0.985	0.985	0.923	0.946	0.958	0.96	0.978	0.978	0.978	0.976	0.952	0.967	0.976	0.98	0.986	0.987	0.986	0.988	0.955	0.969	0.976	0.98	0.989	0.989
CCN(CC)CCOc1ccc(Nc2ncc3cc(-c4c(Cl)cccc4Cl)c(=O)n(C)c3n2)cc1	0.405	0.287	0.107	0.071	0.00536	-0.00834	0.719	0.785	0.78	0.774	-0.00347	0.00881	-0.0667	-0.267	0.458	0.461	0.386	0.22	0.0115	0.0427	0.0614	0.118	0.958	0.972	0.981	0.984	0.458	0.527	0.536	0.546	0.495	0.473
COc1cccc2c1C(=O)c1c(O)c3c(c(O)c1C2=O)C[C@@](O)(C(=O)CO)C[C@@H]3O[C@H]1C[C@H](N)[C@H](O)[C@H](C)O1 [Doxorubicin (Adriamycin)]	0.952	0.968	0.258	0.293	0.356	0.433	0.974	0.983	0.986	0.988	0.198	0.324	0.365	0.391	0.62	0.794	0.872	0.915	0.422	0.492	0.589	0.687	0.979	0.986	0.989	0.99	0.831	0.879	0.909	0.933	0.869	0.928
CN(C)c1nc(N(C)C)nc(N(C)C)n1 [Altretamine (Hexalen)]	0.312	0.332	-0.0883	-0.0905	-0.0583	-0.058	-0.122	-0.0758	-0.114	0.0216	-0.25	-0.257	-0.29	-0.318	-0.545	-0.424	-0.488	-0.694	-0.146	-0.0735	-0.0141	-0.0604	-0.101	-0.0503	0.00142	0.121	0.349	0.469	0.481	0.485	0.239	0.318
